Experimental findings from PubChem BioAssay (Tox21) are described below.

A number with no mark means an inactive call. Records with an inconclusive call do not appear. Active and inactive are the calls of the source. Unless noted, calls follow the shape of the dose curve; as a rule, active = well fitted curve in the direction sought with a large enough effect in the repeat runs; inconclusive = weak or mixed curves; inactive = no such curve, though single readings can be large; an effect the other way counts as inactive or inconclusive.

Assay [1] in a line: qHTS assay to identify small molecule agonists of H2AX (AID 1224845; active = well fitted activation curve with a large enough effect in the signal ratio in the repeat runs, not every such curve was filed as active; the % refers to the signal ratio). Summed up:
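Wild-type CHO-K1 cells, plated overnight, exposed 3hr at 37C to 15 concentrations (0.76% DMSO final). Lysed, then HTRF anti-pH2AX (S139) cryptate and anti-H2AX-d2 antibodies, 24 hr room temperature; 665/620 nm emission read.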
On the technique in general: In qHTS, concentration-response curves come from the screen itself.

Assay [2] can be described thus: qHTS assay to identify small molecule agonists of the hypoxia (HIF-1) signaling pathway (AID 1224846; active = well fitted activation curve with a large enough effect in the signal ratio in the repeat runs, not every such curve was filed as active; the % refers to the signal ratio). The method, boiled down: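 Measured by blue/green FRET after loading CCF4-AM: beta-lactamase expressed from a hypoxia response element in ME-180 cells. Test agents were delivered in DMSO and left 17 hrs; cells had been plated 5 hrs earlier in low-serum (0.5% dialyzed FBS) medium.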

The nature of assay [3]: qHTS RealTime-Glo MT Cell Viability Assay in HepG2 cells - 24 hour (AID 1224867). Also: nearly all actives have a fitted effect of over 50% in size. Also: potency is read from the fitted curve at half-maximal effect. The method, boiled down: (§1)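 HepG2 suspension premixed with RealTime-Glo reagents is plated at 600 cells per well and left 5 h at 37 C/5% CO2. Compounds in DMSO then go in, and bioluminescence reflecting viable cell number is recorded over 40 h.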
Assay [4] in a line: A CellTox Green Cytotoxicity Assay to monitor cytotoxicity in HEK293 cells - 0 hour (AID 1224869). Also: nearly all actives have a fitted effect of over 50% in size. The method, boiled down: (§2)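 Each value comes from one timepoint of a single continuous run in which HEK293 cells with CellTox Green were exposed to compound for up to 40 h at 37 C, dye fluorescence rising with cell death.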
Assay [5] in a line: qHTS RealTime-Glo MT Cell Viability Assay in HepG2 cells - 40 hour (AID 1224870). Also: nearly all actives have a fitted effect of over 50% in size. Also: potency is read from the fitted curve at half-maximal effect. Summed up:
(§3)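 HepG2 cells (600/well) mixed with RealTime-Glo MT reagent, settled 5 h at 37 C/5% CO2 before compound addition. Nonlytic NanoLuc luminescence from viable-cell prosubstrate reduction read repeatedly during 40 h treatment at 37 C.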

Assay [6] in a line: A CellTox Green Cytotoxicity Assay to monitor cytotoxicity in HEK293 cells - 40 hour (AID 1224871). Also: nearly all actives have a fitted effect of over 45% in size. Summed up:
as §2

Assay [7] can be described thus: qHTS RealTime-Glo MT Cell Viability Assay in HEK293 cells - 16 hour (AID 1224872). Also: top concentration of the series differs between compounds; nearly all actives have a fitted effect of over 50% in size. Summed up:
(§4)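 Reads taken at 0, 8, 16, 24, 32 and 40 h from the same wells. HEK293 cells (600/well) carried RealTime-Glo reagents from seeding, with compound added after a 5 h settle at 37 C.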

A short description of assay [8]: qHTS RealTime-Glo MT Cell Viability Assay in HepG2 cells - 8 hour (AID 1224873). Also: nearly all actives have a fitted effect of over 55% in size. The method, boiled down: as §3
A short description of assay [9]: A CellTox Green Cytotoxicity Assay to monitor cytotoxicity in HEK293 cells - 24 hour (AID 1224875). Also: nearly all actives have a fitted effect of over 45% in size. Summed up: as §2
Assay [10] is described as follows: A CellTox Green Cytotoxicity Assay to monitor cytotoxicity in HepG2 cells - 16 hour (AID 1224876). Also: nearly all actives have a fitted effect of over 45% in size. The method, boiled down:
(§5)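 Continuous culture of HepG2 cells with a membrane-impermeant DNA dye; rising fluorescence marks dead cells. Compound exposure lasted up to 40 h at 37 C, with reads every 8 h from 0 h.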

Assay [11] in a line: qHTS RealTime-Glo MT Cell Viability Assay in HepG2 cells - 32 hour (AID 1224877). Also: nearly all actives have a fitted effect of over 55% in size. Also: potency is read from the fitted curve at half-maximal effect. Summed up: as §1
The nature of assay [12]: A CellTox Green Cytotoxicity Assay to monitor cytotoxicity in HepG2 cells - 24 hour (AID 1224878). Also: nearly all actives have a fitted effect of over 45% in size. The method, boiled down:
as §5

Assay [13] in a line: A CellTox Green Cytotoxicity Assay to monitor cytotoxicity in HepG2 cells - 40 hour (AID 1224879). Also: nearly all actives have a fitted effect of over 40% in size. The method, boiled down:
as §5

Assay [14] is described as follows: qHTS RealTime-Glo MT Cell Viability Assay in HEK293 cells - 0 hour (AID 1224880). The method, boiled down: (§6)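 qHTS format; HEK293 cells with NanoLuc/prosubstrate reagent, 37 C/5% CO2 for 5 h pre-dosing; compounds 23 nL in DMSO; luminescence at each time point reflects viable cells.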
Assay [15] is described as follows: A CellTox Green Cytotoxicity Assay to monitor cytotoxicity in HEK293 cells - 32 hour (AID 1224881). Also: nearly all actives have a fitted effect of over 40% in size. The method, boiled down:
as §2

Assay [16] is described as follows: qHTS RealTime-Glo MT Cell Viability Assay in HEK293 cells - 32 hour (AID 1224868). Also: nearly all actives have a fitted effect of over 50% in size. Also: potency is read from the fitted curve at half-maximal effect. Summed up: as §4
Assay [17] can be described thus: qHTS RealTime-Glo MT Cell Viability Assay in HEK293 cells - 40 hour (AID 1224874). Also: nearly all actives have a fitted effect of over 50% in size. To be noted: RealTime-Glo luminescence; max response: active compounds read low. The method, boiled down: as §6
A short description of assay [18]: qHTS assay to identify small molecule antagonists of the estrogen related receptor (ERR) signaling pathway from Tox21 library (AID 1224848). Also: nearly all actives have a fitted effect of over 50% in size. Also: potency is read from the fitted curve at half-maximal effect. Summed up:
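Luminescent reporter read-out (ONE-Glo) from NTP's ERR cell line after 18 h treatment at 37 C with DMSO-dissolved Tox21 compounds; cells pre-plated 6 h beforehand at 2,000 per well.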

The nature of assay [19]: qHTS assay to identify small molecule agonists of the estrogen related receptor (ERR) signaling pathway from Tox21 library (AID 1224849; calls by dose curve; also: nearly all actives have a fitted effect of over 15% in size). To be noted: ERR reporter cell line, ONE-Glo luciferase, 18 h; at 92.4 µM (top of the series) unless noted. Summed up: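 We plated ERR reporter cells, waited 6 h, added compounds in DMSO by pin tool and incubated them 18 h at 37 C. ONE-Glo was then added and luminescence read after 30 min.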

Assay [20] can be described thus: qHTS assay to identify small molecule agonists of H2AX - cell viability counter screen (AID 1224847; calls by dose curve; also: top concentration of the series differs between compounds; nearly all actives have a fitted effect of over 30% in size). The method, boiled down: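 We seed wild-type CHO-K1 cells overnight, treat them for 3 hr at 37C with compounds in 15-concentration series, and quantify remaining viability by CellTiter-Glo luminescence.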
% is scaled to controls: 0 for no effect and ±100 for the full control effect.

For the compound `Cc1ccccc1C(=O)Nc1cccc(OC(C)C)c1`, the Potency result in assay [1], in assay [3], in assay [4], in [5], in assay [6] and in [7] was “inactive” each time. For the same compound, the Potency entry in [8], in assay [9], in assay [10], in [11], in assay [12] and in assay [13] was “inactive” each time. Further, the Potency result in [14] and in assay [15] was “inactive” throughout. For the same compound, the call in [2] was inactive.
For `Cc1c(F)c(F)c(COC(=O)C2C(/C=C(\Cl)C(F)(F)F)C2(C)C)c(F)c1F` (stereo unspecified), the Potency entry in assay [1], in [3], in [16], in assay [4], in [5] and in assay [7] was “inactive” each time. The Potency entry in assay [8], in [9], in assay [10], in assay [11], in assay [12] and in assay [13] was “inactive” in each case. Also, the Potency result in [14] and in assay [15] was “inactive” throughout. The result in assay [2] was inactive. In addition, the max response in assay [17] was 6.54%.
Regarding `O=C(Nc1ccccc1)Nc1ccnc(Cl)c1`, the Potency result in assay [1], in [3], in assay [4], in assay [5], in assay [6] and in [8] was “inactive” each time. The Potency result in assay [9], in assay [10], in [11], in assay [12], in assay [14] and in assay [15] was “inactive” each time. The Potency was 24.3 µM (active) in [18] and 19.5 µM (active) in assay [16]. Also, the activity change, positive = activation in assay [19] is -55.6%.
For the compound `O=C(CBr)Nc1ccc(Cl)cc1C(=O)c1ccccc1F`, the Potency entry in assay [1], in assay [20], in assay [18], in assay [3], in [16] and in [4] was “inactive” each time. The Potency entry in [6], in [7], in assay [8], in [9], in [10] and in [11] was “inactive” throughout. Moreover, the Potency result in assay [12], in [13], in assay [14] and in assay [15] was “inactive” throughout. In [19], the activity change, positive = activation was -13.3% [at 42.5 µM]. Also, in assay [17], the max response was -13.4%.
`COP(=S)(Oc1cc(Cl)c(Br)cc1Cl)c1ccccc1` (stereo unspecified): the Potency entry in [1], in [3], in assay [4], in [5], in assay [6] and in assay [8] was “inactive” each time. Besides, the Potency result in [9], in assay [11], in [14] and in [15] was “inactive” each time. Further, the outcome in assay [2] was inactive. In addition, in assay [19], the activity change, positive = activation was -31.4%.
For `NC(=O)CI`, the Potency entry in assay [1], in [18], in [4], in assay [7] and in assay [14] was “inactive” in each case. For the same compound, in [19], the activity change, positive = activation was -20%. Further, the values for the Potency in assay [3], in assay [5] and in [11] were 13.9 µM (active), 6.22 µM (active) and 9.86 µM (active), respectively. For the same compound, the max response in [17] is 1.19%.
Turning to `CCOc1nc(F)cc2nc(S(=O)(=O)Nc3c(Cl)cccc3Cl)nn12`, the Potency entry in assay [1], in [3], in assay [16], in [4], in assay [7] and in assay [8] was “inactive” in each case. Besides, the Potency entry in [9], in [10], in assay [11], in assay [12], in assay [13] and in assay [15] was “inactive” each time. Besides, the compound was classed as inactive in [2].
Consider `C=CCN1CC[C@]23c4c5ccc(O)c4O[C@H]2C(=O)CC[C@@]3(O)[C@H]1C5`, for which the Potency entry in [1], in [20], in [18], in assay [3], in [16] and in [4] was “inactive” each time. In addition, the Potency result in assay [7], in assay [8], in assay [9], in [10], in assay [11] and in assay [12] was “inactive” each time. The Potency entry in assay [13], in assay [14] and in assay [15] was “inactive” each time. Also, in assay [19], the activity change, positive = activation was -6.24% [at 42.5 µM]. Further, the max response in assay [17] is -0.323%.
